Source: PubChem (National Center for Advancing Translational Sciences (NCATS))
SW480 rereplic – A quantitative high throughput screen for small molecules that induce DNA re-replication in SW480 colon adenocarcinoma cells; 340,000 tested, 1.8% active; Potency, µM (doses to about 46.1 µM), most hits filed as activators; SW480 DNA re-replication, Hoechst DNA content imaging, 48 h; further: nearly all actives have a fitted effect of over 55% in size
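Hoechst fluorescence of nuclei (405 nm excitation, 500-530 nm emission) measured by plate-scanning imager after 48 hr compound exposure at 37 C; re-replication scored as increased number of nuclei with elevated intensity.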
KB-V1 MDR tox – qHTS assay for MDR1-selective chemotherapeutics: Primary screen using the drug-selected MDR subline cells KB-V1 | Potency, µM (doses to about 46.1 µM), actives largely listed as cytotoxic | 400,000 tested, 3.4% active | KB-V1 MDR cells viability, CellTiter-Glo, 72 h; further: nearly all actives have a fitted effect of over 60% in size
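Cytotoxicity toward P-gp-expressing KB-V1 cells was determined as loss of CellTiter-Glo luminescence after 72 h at 37 degrees C. Compounds were tested in quantitative HTS format across a concentration range, with curves fitted to normalized data.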
MCF10A rerep – A quantitative high throughput screen for small molecules that induce DNA re-replication in MCF 10a normal breast cells. MCF 10A DNA re-replication, Hoechst nuclear intensity, 48 h. AID 624296, 2012. 350,000 tested, 2.9% active. Potency, µM (series often up to 46.1 µM), actives largely listed as activators; further: nearly all actives have a fitted effect of over 50% in size
HT1080 IDH1KD tx – qHTS for induction of synthetic lethality in tumor cells producing 2HG: qHTS for the HT-1080-IDH1KD cell line | HT-1080 IDH1 knockdown viability, ATP luminescence, 48 h | Potency, µM (highest dose often 46.1 µM), hits mostly cytotoxic | 360,000 tested, 2% active
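In this qHTS, HT-1080 cells depleted of IDH1 are exposed for 48 h at 37 °C to compound titrations. Toxicity is scored from CellTiter-Glo luminescence, with DMSO as full viability and medium alone as none.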
HT1080NT lethal – qHTS for induction of synthetic lethality in tumor cells producing 2HG: qHTS for the HT-1080-NT fibrosarcoma cell line | HT-1080-NT fibrosarcoma viability, CellTiter-Glo ATP luminescence, 48 h | Potency, µM (doses to about 46.1 µM), hits mostly cytotoxic | 360,000 tested, 1.6% active;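 further: NT is the 2HG producing partner of a matched IDH1 knockdown line; nearly all actives have a fitted effect of over 55% in size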
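750 cells/well, RPMI + 5% FBS; 2 h settle, compound pin-transfer, 48 h at 37 degrees C. CellTiter-Glo 10 min RT, luminescence. Normalized to DMSO and media-only wells.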
KB-3-1 cytotox – qHTS assay for MDR1-selective chemotherapeutics: Primary screen using the parental adenocarcinoma cell KB-3-1 | KB-3-1 viability, CellTiter-Glo ATP luminescence, 72 h | Potency, µM (titrated, usually from 46.1 µM), actives largely listed as cytotoxic | 400,000 tested, 1.4% active | AID 1347075, 2019; further: nearly all actives have a fitted effect of over 60% in size
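Screening of KB-3-1 cells (DMEM, 10% FBS, phenol-red free) ran from lowest to highest compound concentration; after 72 h at 37 °C viability was read luminescently and curves fitted.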
Large screens that a line does not name were inactive. Rows were chosen to be rich in hits. Some 7.9% of all compounds tested hit in one or more screens of this group. The call rests on the fitted dose curve; in most records, active means well fitted curve in the direction sought with a large enough effect; inconclusive means small, poorly fitted or top-dose-only effect, or another doubt; inactive means no such curve, though single readings can be large; an effect the other way counts as inactive or inconclusive.

N#C/C(=C/c1cn(-c2ccccc2)nc1-c1cccc(OCc2ccccc2)c1)C(=O)NCCCn1ccnc1	SW480 rereplic inconclusive, KB-V1 MDR tox 9.2µM, MCF10A rerep 13µM, HT1080 IDH1KD tx inconclusive
CC1CCCC(NC(=O)NC(=O)CCl)C1C (stereo not given)	SW480 rereplic inconclusive, MCF10A rerep inconclusive
CCOC(=O)/C(=C\c1ccc(Cl)cc1)c1nc2sc(C)c(C)c2c(=O)[nH]1	SW480 rereplic inconclusive, KB-V1 MDR tox inconclusive, MCF10A rerep 5.2µM, HT1080 IDH1KD tx 12µM, HT1080NT lethal 10µM, KB-3-1 cytotox inconclusive
Cc1ccc(C(=O)Nc2ncc3c(Cl)cccc3n2)cc1	SW480 rereplic inconclusive, KB-V1 MDR tox 18µM, HT1080 IDH1KD tx 13µM, HT1080NT lethal 15µM, KB-3-1 cytotox inconclusive
CCn1c2ccccc2c2cc(C3C(C#N)=C(N)Oc4n[nH]c(COC)c43)ccc21 (stereo not given)	MCF10A rerep inconclusive, HT1080 IDH1KD tx 8.9µM, HT1080NT lethal 11µM
CCOCCCNC(=S)NCCCNc1nc2c(C)c(C)ccc2cc1C#N	SW480 rereplic 21µM, KB-V1 MDR tox inconclusive, MCF10A rerep 18µM, HT1080 IDH1KD tx inconclusive, HT1080NT lethal inconclusive
CC(=O)c1ccc(OCc2ccc(C(=O)c3ccccc3)cc2)cc1	KB-V1 MDR tox 16µM, KB-3-1 cytotox 15µM
Cc1ccccc1-c1cc(C(=O)Nc2sc(C(=O)OC(C)C)c(C)c2C#N)c2ccccc2n1	SW480 rereplic inconclusive, KB-V1 MDR tox 8.2µM, MCF10A rerep inconclusive, HT1080 IDH1KD tx inconclusive, HT1080NT lethal inconclusive, KB-3-1 cytotox 5.2µM
COc1ccc2nc(/C(C#N)=C\c3ccc(C(=O)O)cc3)[nH]c2c1	SW480 rereplic 18µM, HT1080 IDH1KD tx inconclusive
Cc1[nH]c2ccccc2c1C(=O)C(C)OC(=O)c1ccc(NC(=O)CC#N)cc1 (stereo not given)	none
CN(CC(=O)Nc1ccc(Cl)c(C(F)(F)F)c1)C(=O)c1cccc2cccnc12	KB-V1 MDR tox 18µM
COc1ccccc1C(=O)COC(=O)Cc1n[nH]c(=O)c2ccccc12	none
CCOC(=O)C1(Cc2ccccc2C(F)(F)F)CCN(C2CCN(C(C)C)CC2)CC1	KB-V1 MDR tox inconclusive, MCF10A rerep 18µM, HT1080 IDH1KD tx 15µM, HT1080NT lethal inconclusive
O=C(Nc1nnc([C@@H]2O[C@H](CO)[C@@H](O)[C@H]2O)s1)Nc1ccccc1C(F)(F)F	none (no result: SW480 rereplic, MCF10A rerep)
COc1ccc(CCC(=O)OCC(=O)Nc2ccc(OC)c(OC)c2)cc1OC	none
COc1ccccc1NS(=O)(=O)c1cccc(C(=O)N/N=C/c2ccc([N+](=O)[O-])o2)c1	SW480 rereplic 13µM, KB-V1 MDR tox inconclusive, MCF10A rerep 21µM, HT1080 IDH1KD tx inconclusive, HT1080NT lethal inconclusive, KB-3-1 cytotox inconclusive
c1ccc(C[C@H]2CN=C(Nc3ccccc3)N2CCCC2CCCC2)cc1	HT1080 IDH1KD tx inconclusive, HT1080NT lethal inconclusive
O=C(NC(=O)c1ccccc1)Nc1ccc(-n2nc(C(F)(F)F)cc2C(F)(F)F)cc1	none (no result: SW480 rereplic, MCF10A rerep, HT1080 IDH1KD tx, HT1080NT lethal)
CCCc1c(-c2ccc(Cl)cc2)ncn1Cc1cccc(-c2ccccc2)c1	KB-V1 MDR tox inconclusive, HT1080 IDH1KD tx inconclusive, HT1080NT lethal inconclusive, KB-3-1 cytotox 16.4µM (no result: SW480 rereplic, MCF10A rerep)
CC(=O)C12OC1CC1C3CCC4=CC(=O)CCC4(C)C3CCC12C (stereo not given)	none
CCOC(=O)C1CCN(C(=O)Nc2ccc3nc(-c4ccco4)c(-c4ccco4)nc3c2)CC1	MCF10A rerep inconclusive
O=C(O)c1ccccc1Nc1ccc([N+](=O)[O-])cc1	KB-V1 MDR tox inconclusive, HT1080 IDH1KD tx inconclusive, HT1080NT lethal inconclusive, KB-3-1 cytotox 9.2µM
COc1ccc(NC(=O)CSCC(=O)N(C)CC(=O)Nc2ccc(Cl)c(C(F)(F)F)c2)cc1	SW480 rereplic inconclusive, HT1080NT lethal inconclusive
O=C(CCC(=O)Nc1cc(C(F)(F)F)ccc1Cl)N/N=C\c1cc([N+](=O)[O-])ccc1O	SW480 rereplic 14.6µM, MCF10A rerep inconclusive, HT1080NT lethal inconclusive
CCOC(=O)/C=C/[C@H]1CCc2cccc(C)c2O1	none
COc1cccc(NC(=O)CN(C)C(=O)Cc2n[nH]c(=O)c3ccccc23)c1	none
